Source: PubChem BioAssay (NCI)
“And” between values parts separate entries of the source, which are not always exact repeats. Identical values can stand only once. Compounds without any hit were thinned out: in the full panel of roughly 79,000, 15% have a hit. Unmarked numbers belong to inactive results. The source made the active and inactive calls. No stated cut-off is given here; in the data, active means growth inhibition above about 70%; inactive means the rest.

Tests used:
[1] = NCI Yeast Anticancer Drug Screen. Data for the rad50 strain (AID 155);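 further: 0% = growth of vehicle-only cultures of the same strain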; conditions: S. cerevisiae rad50 strain growth inhibition; at 50.0 µM; hits give high values
Procedure, shortened: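 Vehicle-treated cultures provide the reference for the growth inhibition reported for compound-exposed, repair-deficient yeast.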

[2] = NCI Yeast Anticancer Drug Screen. Data for the mec2-1 strain (AID 157); conditions: S. cerevisiae mec2-1 strain, at 50.0 µM, hits give high values
Procedure, shortened: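 Readout is yeast growth inhibition, normalised to vehicle-treated controls, in the mec2-1 strain exposed to compound.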

[3] = NCI Yeast Anticancer Drug Screen. Data for the sgs1 mgt1 strain (AID 161);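 further: 0% = growth of cultures given vehicle only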; conditions: S. cerevisiae sgs1 mgt1 strain, at 50.0 µM, hits give high values
Procedure, shortened: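 Growth of a repair-deficient yeast mutant was monitored after compound treatment and expressed as inhibition relative to vehicle-treated cultures.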

[4] = NCI Yeast Anticancer Drug Screen. Data for the cln2 rad14 strain (AID 165);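 further: 0% = growth equal to vehicle treated cultures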; conditions: S. cerevisiae cln2 rad14 strain, at 50.0 µM, hits give high values
Procedure, shortened: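 Relative to vehicle controls, growth inhibition of compound-treated cln2 rad14 yeast was recorded.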

[5] = NCI Yeast Anticancer Drug Screen. Data for the bub3 strain (AID 167); conditions: S. cerevisiae bub3 mutant strain, at 50.0 µM, hits give high values
Procedure, shortened: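 Mutant yeast screening strain plus compound; vehicle-treated cultures serve as the 0% inhibition reference.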

[6] = NCI Yeast Anticancer Drug Screen. Data for the mlh1 rad18 strain (AID 175); conditions: S. cerevisiae mlh1 rad18 strain growth inhibition; at 50.0 µM; hits give high values
Procedure, shortened: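 Test agents were incubated with a yeast strain of defined genotype (DNA damage repair defect). Inhibition of growth was derived by comparison with vehicle-exposed cultures.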

SMILES | growth inhibition [1] | growth inhibition [2] | growth inhibition [3] | growth inhibition [4] | growth inhibition [5] | growth inhibition [6]
NC(Cc1cnc[nH]1)C(=O)NC(Cc1cnc[nH]1)C(=O)O (stereo not drawn) | -5.1% | 9% | -1.5% | 10.6% | 4.45% | 7.6%
O=C(O)C(O)(c1ccccc1)C1CCCCC1 (stereo not drawn) | 1% and 8.5% | -19.5% and 5.45% | -2.1% and -8.8% | 18.6% and -7.65% | -30.9% and 0.6% | -1.6% and -2.85%
CC(Cc1ccccc1)NC(=O)/C=C/C(=O)O (stereo not drawn) | 5.9% | 4.25% | 9.6% | -6.95% | 36.8% | 11.9%
c1ccc(N2CCN(Cc3c[nH]c4ccccc34)CC2)cc1 | 7.9% | 1.9% | 7.55% | -26.6% | 0.85% | -9.6%
NC(Cc1ccccc1)c1ccccc1 (stereo not drawn) | 3.15% and -1.6% | -7.3% and -0.95% | 0.3% and -16.8% | -36% and -23.1% | 5.35% and 1.75% | 14.8% and -0.1%
O=C(O)C1CCCC(C(=O)O)[N-]1.O=C(O)C1CCCC(C(=O)O)[N-]1.[Cr+2] (stereo not drawn) | 31% | -3.5% | 15.8% | -14.5% | -2% | 14.3%
COc1ccc([N+](=O)[O-])cc1N=Cc1ccc(N(CCCl)CCCl)cc1C | 43% | 13.3% | 52.2% | 18.6% | 3.5% | 17.1%
N.N.N.N.N.N.[I-].[Os] | 23.5% | 1.45% | 5.4% | 7.6% | 1.25% | -2%
COc1ccc(CCNC2CC3CCC2(C)C3(C)C)cc1OC (stereo not drawn) | 15.6% | 12.8% | 11.5% | -22.3% | 8.75% | 24.9%
Cc1cnc2ncn(Cc3c[nH]c(=O)[nH]c3=O)c(=O)c2c1 | -0.45% | 5.55% | -8% | 14.2% | -18.4% | -11.5%
O=C1CC23c4ccccc4N4C(=O)CC5OCC=C6CN1C2CC6C5C43 (stereo not drawn) | 4.1% | -34.5% | -7.15% | 7.9% | 12.8% | 6.8%
CC(C)=CCN1CCC2(C)c3cc(O)ccc3CCC2C1 (stereo not drawn) | -9.9% | -8.8% | -0.8% | -31.2% | -6.5% | -2.1%
CCOP(=O)(OCC)/C(C#N)=C/c1ccoc1 | -36% | -5.8% | -58.2% | -15.2% | -29.9% | -51%
Nc1ccccc1C(=O)Oc1ccccn1 | 7.45% | 8.9% | -0.8% | 13.6% | -8.85% | 6.35%
CCCCCCNCCc1cnc[nH]1 | 12.8% | 3.1% | 15% | 17.5% | 2.75% | -68.7%
O=CNNC(=O)C(Cl)Cl | 4.25% | -11.9% | -10.1% | -31.3% | -3.45% | 8.9%
O=C(COc1ccc(Cl)c(Cl)c1)Nc1ccc[n+](Cc2ccc(Cl)c(S(=O)(=O)F)c2)c1 | 98.2% (active) | 90.7% (active) | 95.3% (active) | 79.3% (active) | 78.2% (active) | 98.5% (active)
C[N+](C)(C)C | -0.3% and 4.95% and -7% | 14.2% and -39% and -9.3% | -5.75% and -25.2% and 8.3% | -16.5% and 6.35% and 2.35% | 21.4% and -8.1% and 8.75% | -1.65% and -19.1% and -2.9%
NC(=O)c1c([N+](=O)[O-])ccc(N(CCCl)CCCl)c1[N+](=O)[O-] | -5.1% | 1.25% | -12.9% | 4.75% | -5% | -6.05%
CCN(CC)c1cc[c]([Hg][O]C(C)=O)cc1 | 99.2% (active) | 99% (active) | 99.5% (active) | 99.2% (active) | 99% (active) | 99.2% (active)
O=C(CC([Se]c1ccccc1)c1ccccc1)c1ccccc1 (stereo not drawn) | 98% (active) | 88.8% (active) | 95.7% (active) | 89.4% (active) | 93.7% (active) | 98% (active)
c1ccc([As]2[As](c3ccccc3)[As](c3ccccc3)[As]2c2ccccc2)cc1 (stereo not drawn) | 99.5% (active) | 99.8% (active) | 99.8% (active) | 98.1% (active) | 99.2% (active) | 99.5% (active)

SMILES | growth inhibition [1] | growth inhibition [2] | growth inhibition [3] | growth inhibition [4] | growth inhibition [5] | growth inhibition [6]
C1OCN2CSCC12 (stereo not drawn) | 4% | 28.8% | 30.4% | 5.35% | 27.9% | 31.8%
COc1ccc2c(c1O)[C@@]13CCN(C)[C@@H](C2)[C@H]1CC(C)C(=O)C3 (stereo partly drawn) | 5.65% | -30.6% | 8.55% | 17.2% | -0.6% | -2.5%
CC(C)c1ccc(-n2c(=S)[nH]c3ccccc3c2=O)cc1 | -16.3% | -7% | -13.8% | -25% | -5.7% | 13.8%
CN1CCC23CC=CCC2C1Cc1ccc([N+](=O)[O-])cc13 (stereo not drawn) | -4.15% | 11.3% | 7.25% | -3.15% | 2.4% | 35%
COc1cc(C2c3cc4c(c(O)c3C[C@H]3COC(=O)[C@@H]23)OCO4)cc(OC)c1O (stereo partly drawn) | -25.7% | -23.1% | -16.8% | 5.8% | 2.85% | -13.6%
NC(=O)c1cc([N+](=O)[O-])cc([N+](=O)[O-])c1 | 1.35% | -16.2% | 9.1% | 0% | 3.35% | 14.8%
CCC(CC)(COC(=O)C(O)(c1ccccc1)c1ccccc1)C[N+](C)(C)C | -4.45% | -2.85% | 1% | -24.9% | 0.5% | -12.7%
CC(C)(OOC(C)(C)c1ccccc1)c1ccccc1 | -13.1% | -16% | 4.6% | -40.9% | 6.05% | -8.95%
ClCCn1c(/C=C/c2nc3ccccc3n2CCCl)nc2ccccc21 | 26.1% | 5.8% | 6.1% | -32.1% | -3.65% | 20.6%
CN(C)C(=O)Oc1c(Cl)cc(S(=O)(=O)F)cc1Cl | 26.4% | 0.8% | 12.7% | 12.8% | 2.65% | 12.4%
CC1=C/C(=N\[Se]c2ccccc2)C(=O)C(C)=C1 | 43.7% | 27.4% | 24% | -9.05% | 47.4% | 36.3%
CCCCOc1ccc([As](=O)(O)O)cc1 | -17.4% | -10.2% | 4.3% | -19.2% | 16.1% | 5.65%
CCC1C2CC3C4N(C)c5ccccc5C45CC(C2C5O)N3C1O (stereo not drawn) | 20.9% and -6.8% and -4.75% | -7.75% and 5.2% and -40.8% | -16.9% and 15.7% and -14.2% | -17.9% and -3.4% and -0.6% | 13.6% and -10.1% and -32.2% | -11.4% and -41% and -23.6%
C/C=C/COC(=O)CO[N+](=O)[O-] | 2% | -4.25% | -5.3% | -12.8% | -0.5% | -0.15%
CCOC(=O)C1OC(C2(C)OC3(OC4(C=CC3O)OC(C(C)C(=O)C(C)C(O)C(C)CC(C)c3c(Cl)cc(C)c(O)c3C(=O)O)C(C)CC4C)C(C)C2OC)CC1O (stereo not drawn) | -12.7% | -27% | -6.95% | 22.9% | 5.9% | 5.75%
CC(C)(C)C1=C(Br)C(F)(C(C)(C)C)OP1(=O)c1ccccc1 (stereo not drawn) | 88.7% (active) | 92.3% (active) | 90.5% (active) | 90.5% (active) | 90% (active) | 91.6% (active)
CC(=O)CC(C)=O.CC(=O)CC(C)=O.CC(=O)CC(C)=O.[Co] | -27.8% and 13.9% | -50.8% and -4.9% | -4.85% and 26.6% | -20.4% and -16.4% | -45% and 23.6% | -10.2% and 21.3%
O=c1ccc(=O)[nH][nH]1 | 6.25% and 36.3% and -4.05% | 10.2% and 23.1% and -12.5% | 5.6% and 7.25% and -6.05% | 3.85% and 27.6% and -7.1% | 1.65% and 30% and 26.9% | 10.8% and 16.1% and 6.25%
COc1ccc2nc3ccccc3c(NCCCCCCN(CCCl)CCCl)c2c1 | 88.2% (active) | 79.1% (active) | 80.8% (active) | 86.3% (active) | 48.4% | 82.9% (active)
O=C(C1CO1)C(Cl)(Cl)Cl (stereo not drawn) | -3.95% | -6.85% | 3.8% | -8.2% | -15.2% | -2.35%
N=C(N)N1CCNc2ccccc2C1 | 14.9% | -10.2% | -7.3% | 28.8% | -1.2% | 6.3%
